According to PubChem BioAssay (NCI):
About 83,000 compounds went through this panel and 20% of them were active in at least one assay; those are over-represented in the sample as a whole.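 In brief: 96-well plates, 48 h treatment, single concentration, percent growth endpoint.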 Values without a mark were called inactive. The source made the active and inactive calls. The calls were made as follows: active = growth percent below 10; inactive = the rest.

Key:
Experiment in all cases: NCI-60 one-dose screen, 48 h (100 = growth as untreated, 0 = no growth, -100 = all killed)
Settings in all cases: 10 µM unless noted
[1] = test system: T-47D breast
[2] = test system: BT-549 breast
[3] = test system: MDA-MB-435 melanoma
[4] = test system: SW-620 colon
[5] = test system: MCF7 breast
[6] = test system: HCT-116 colon
[7] = test system: HCC-2998 colon
[8] = test system: KM12 colon

| Structure (SMILES) | growth [1] | growth [2] | growth [3] | growth [4] | growth [5] | growth [6] | growth [7] | growth [8] |
| --- | --- | --- | --- | --- | --- | --- | --- | --- |
| NC(=O)CC1C=CCC1 (stereo unspecified) | 106% | 90.1% | 102% | 97.3% | 92.1% | 105% | 101% | 102% |
| C[C@H]1[C@H](C)CC[C@]2(C(=O)O)CC[C@]3(C)C(=CC[C@@H]4[C@@]5(C)C/C(=C/c6cccnc6)[C@H](O)C(C)(C)[C@@H]5CC[C@]43C)[C@H]12 | 15.2% [100 µM] | -7.55% [100 µM] (active) | 7.2% [100 µM] (active) | 14.9% [100 µM] | 3.47% [100 µM] (active) | -24.6% [100 µM] (active) | -8.19% [100 µM] (active) | -37.1% [100 µM] (active) |
| CC(C)(C)c1cc(C(=O)Nc2cc3ccccc3cc2C(=O)NCCN)cc(C(C)(C)C)c1 | -69% (active) | 82.2% | -88.3% (active) | -66.4% (active) | -85.6% (active) | -91.8% (active) | -86.5% (active) | -94.5% (active) |
| CC[C@]12C=CCN3CC[C@@]4(c5ccc(OC)cc5N(C)[C@H]4[C@@](O)(C(=O)OC)[C@@H]1OC(=O)CCC(=O)N[C@H](Cc1c[nH]c4ccccc14)C(=O)OC)[C@@H]32 | -29.3% [100 µM] (active) | -16.5% [100 µM] (active) | -60.6% [100 µM] (active) | -50.6% [100 µM] (active) | -43.3% [100 µM] (active) | 3.55% [100 µM] (active) | -43.3% [100 µM] (active) | -35.1% [100 µM] (active) |
| C=C(CC(=O)OC)C(C)=O | 108% | 127% | 116% | 102% | 111% | 116% | 112% | 102% |
| Cc1ccccc1-n1nnc(C(=O)Nc2nc3ccc(F)cc3s2)c1C | 18.1% | 36.8% | 59.2% | 85.5% | 65.3% | 46.5% | 78.6% | 72.4% |
| CC1(C)NCCC[C@]2(C)[C@H]3C=CC4=C5C[C@](C)(CO)CC[C@]5(C)CC[C@@]4(C)[C@]3(C)CC[C@@H]12 | -63.9% [100 µM] (active) | -87.9% [100 µM] (active) | -95.6% [100 µM] (active) | -80.7% [100 µM] (active) | -70.7% [100 µM] (active) | -77.4% [100 µM] (active) | -78.8% [100 µM] (active) | -85.5% [100 µM] (active) |
